Assay outcomes as filed in PubChem.
A selection: hits, their analogues and other compounds. The true share with any hit is near 19%.
DT40 TDP1 no CPT – qHTS for Inhibitors of human tyrosyl-DNA phosphodiesterase 1 (TDP1): qHTS in cells in absence of CPT. DT40 Tdp1-/- hTDP1 cells, no CPT, ATP luminescence, 48 h. Potency, µM (series often up to 46.2 µM), for the others: top-dose activity change, negative = growth inhibition, usual class: inhibitors. actives 15% (n = 420,000). AID 686978, 2013; note: potency is the fitted concentration of half-maximal effect; nearly all actives have a fitted effect of over 55% in size
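Growth kinetics read by CellTiter-Glo luminescence after ≥48 hr at 37 °C. Cells: DT40 Tdp1-/- stably carrying human TDP1, 400 per well, compound exposure in the absence of CPT (DMSO vehicle).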
ELG1 DNA repair – qHTS screen for small molecules that inhibit ELG1-dependent DNA repair in human embryonic kidney (HEK293T) cells expressing luciferase-tagged ELG1 | HEK293T ELG1-luciferase reporter, luminescence, 16 h; DNA damage induced by 5-fluorouridine | actives 2.3% (n = 330,000) | Potency, µM (doses to about 46.1 µM), without a hit: top-dose activity change, negative = inhibition, most hits filed as inhibitors; note: potency is the fitted concentration of half-maximal effect; nearly all actives have a fitted effect of over 55% in size
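5-Fluorouridine DNA damage + compound/DMSO, 2,000 cells/well, 16 h, 37 °C/5% CO2. ONE-Glo, 30 min RT, luminescence. Readout = decrease in reporter signal.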
HT1080-NT tox – qHTS for induction of synthetic lethality in tumor cells producing 2HG: qHTS for the HT-1080-NT fibrosarcoma cell line. Potency, µM (top dose mostly 46.1 µM), inactives show at the top dose activity, negative = less viability, most hits filed as cytotoxic. HT-1080-NT fibrosarcoma viability, CellTiter-Glo ATP luminescence, 48 h. actives 1.6% (n = 360,000);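 note: NT is the 2HG producing partner of a matched IDH1 knockdown line; potency is the fitted concentration of half-maximal effect; 0% = DMSO-treated cells and -100% = media-only wells without cells; nearly all actives have a fitted effect of over 55% in size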
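Luminescent CellTiter-Glo readout after 48 hours of compound exposure at 37 degrees C defined viability of HT-1080-NT cells. Activity was normalized to DMSO wells and cell-free media wells; concentration-response curves were fitted and assigned curve classes.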
HT1080 IDH1KD tx – qHTS for induction of synthetic lethality in tumor cells producing 2HG: qHTS for the HT-1080-IDH1KD cell line; AID 686971, 2013; HT-1080 IDH1 knockdown viability, ATP luminescence, 48 h; actives 2% (n = 360,000); Potency, µM (highest dose often 46.1 µM), for the others: at the highest dose activity, negative = toxicity, actives largely listed as cytotoxic;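 note: potency is the fitted concentration of half-maximal effect; 0% = DMSO wells and -100% = cell-free medium wells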
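% activity derives from luminescence (CellTiter-Glo), normalised to DMSO and no-cell wells. HT-1080-IDH1KD cells, 750/well, had 48 h compound exposure at 37 °C.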
TDP1 cell CPT – qHTS for Inhibitors of human tyrosyl-DNA phosphodiesterase 1 (TDP1): qHTS in cells in presence of CPT. chicken DT40 Tdp1-/-;hTDP1 cells + 20 nM CPT, ATP luminescence, 48 h. Potency, µM (highest dose often 46.2 µM), without a hit: top-dose activity change, negative = growth inhibition, usual class: inhibitors. actives 12% (n = 420,000). AID 686979, 2013; note: potency is the fitted concentration of half-maximal effect; nearly all actives have a fitted effect of over 55% in size
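Cell growth measured by CellTiter-Glo luminescence after a minimum 48 h, 37 C compound exposure with 20 nM CPT in Tdp1-knockout DT40 cells stably expressing hTDP1, seeded 400/well; qHTS titration format.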
IL-1B inflam inh – qHTS for Inhibitors of Inflammasome Signaling: IL-1-beta AlphaLISA Primary Screen | THP-1 LPS/ATP IL-1B secretion, AlphaLISA, 16 h; active compounds read low | activity change, % at 57.5 µM | actives 4.7% (n = 360,000) | AID 743279, 2014; in the data active = activity change below about -50%; inconclusive = mostly about -30% to -49%
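Secreted IL-1B measured by AlphaLISA bead assay after 16 h compound exposure of THP-1 cells; compounds (final up to 57.5 uM) added 1 h before LPS (250 ng/mL) and ATP (1.25 mM) stimulation; lower signal means less secretion.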
The depositor's hits bear a star; ? = inconclusive; / = no result shown; [ ] = dose if it differs, or a comment. Unless noted, calls come from the whole dose curve; as a rule, active = well fitted curve in the direction sought with a large enough effect; inconclusive = small, poorly fitted or top-dose-only effect, or another doubt; inactive = no such curve, though single readings can be large; an effect the other way counts as inactive or inconclusive. Unless noted, % is set by controls: 0 for no effect and ±100 for the full control effect.

SMILES	DT40 TDP1 no CPT	ELG1 DNA repair	HT1080-NT tox	HT1080 IDH1KD tx	TDP1 cell CPT	IL-1B inflam inh
Cn1nc(C(=O)Nc2cccc(C(F)(F)F)c2)c2c1-c1ccccc1S(=O)(=O)C2	1%	/	/	/	-3%	/
CC(C)CCNC(=O)c1sc2ccc(S(=O)(=O)N3CCCCC3)cc2c1N	21µM*	?	?	-1%	23µM*	-52*
c1cc(SSc2ccncc2)ccn1	16µM*	3%	3%	-17%	?	?
COC(=O)[C@@]12CCCCN1[C@H](c1ccc(-c3ccccc3)cc1)[C@H]1C(=O)N(C)C(=O)[C@H]12	?	?	8%	18%	?	9
CCn1nc(C(=O)Nc2cccc(S(=O)(=O)N3CCCC3)c2)c2ccccc2c1=O	?	?	-20%	-25%	?	-15
CN(CC(=O)Nc1cccc(Cl)c1)S(=O)(=O)c1ccc2[nH]c3c(c2c1)CCCC3	23µM*	/	/	/	?	/
Cc1ccc(O)c(C(=O)c2cnc3c(c2)c(-c2ccc(F)cc2)c(C#N)c(=O)n3C)c1	21µM*	?	-8%	-1%	18µM*	-28
O=C1CSC(=S)N1Cc1ccccc1	21µM*	/	-3%	-8%	?	-10
Cc1cc2oc(C(=O)N(Cc3ccccc3)C3CCS(=O)(=O)C3)c(C)c2cc1C (configuration not stated)	16µM*	-10%	-18%	-10%	26µM*	-5
Fc1ccc(-n2ncc3c(N4CCN(c5ccccc5F)CC4)ncnc32)cc1	-12%	/	/	/	-8%	/
O=C(CSc1ccsc1[N+](=O)[O-])NCc1ccco1	-22%	21%	-2%	-4%	-1%	13
COC(=O)/C=C/CC(C)OS(N)(=O)=O (configuration not stated)	12%	1%	16%	10%	-2%	27
O=C(Nc1ccccc1C(=O)NC(Cc1ccccc1)C(=O)NC1CCCCCC1)c1ccccc1 (configuration not stated)	23µM*	?	-6%	-3%	?	-15
O=C1C(=O)N(CCCc2ccccc2)c2ccccc21	1.6µM*	4%	2%	3%	2.1µM*	-5
CC(C)Nc1nc2c(S(=O)(=O)c3cccc(Cl)c3)nnn2c2ccsc12	-29%	/	/	/	-29%	/
CCOc1ccc(NCc2cccn2-c2nnc(N3CCC(C(=O)NCc4ccccc4Cl)CC3)s2)cc1	12µM*	/	/	/	-91%	/
COc1cccc(-c2nc3cc4c(cc3cc2CN(C(=O)c2csc(C)n2)C2CC2)CCC4)c1OC	23µM*	/	/	/	-12%[9.04 µM]	/
Cc1nnc(NC(=O)CSc2ccc3nnc(-c4cccnc4)n3n2)s1	/	0%	/	/	/	/
O=C(CSc1ncn[nH]1)Nc1ccc(Cl)c(S(=O)(=O)N2CCOCC2)c1	9%	-1%	0%	6%	1%	20
